# High-throughput results as filed in PubChem.
# NOMO-1 viab – STK33 inhibitor candidate reducing NOMO-1 cell viability; NOMO-1 AML viability, CellTiter-Glo luminescence, 72 h; inhibition, % (test concentration not listed); hit rate 7.5% among 37,000; in the data active = inhibition above about 80%; inconclusive = no clear call, values can overlap the other calls
# Hedgehog inh – Sonic Hedgehog pathway inhibition. hit rate 2.1% among 22,000. inhibition, % (no concentration beside the values). Shh-LIGHT2 Gli-luciferase reporter, 30 h. AID 2313;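 active = mean inhibition across valid replicates above about 65%, limit read from the data; inconclusive = mean under the limit, yet half or more replicates past it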;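 also: pathway switched on by Shh-conditioned medium diluted 1 in 25 in low serum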
# MITF inh – MITF inhibition. inhibition, % (no concentration beside the values). TRPM1 promoter luciferase, luminescence, 24 h. hit rate 0.28% among 37,000; in the data active = inhibition above about 85%; inconclusive = no clear call, values can overlap the other calls; inactive = below about 68%;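 also: human melanocyte line stably carrying TRPM1 promoter luciferase reporter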
# * hit, by the source's call; ? = inconclusive; / = not tested or not shown. Only some compounds are listed: those with a hit (about 7.8% of all), similar ones and a draw of the others.
SMILES,NOMO-1 viab,Hedgehog inh,MITF inh
C[C@H]1CN([C@@H](C)CO)C(=O)c2cccc(NC(=O)c3ccc(-c4nccs4)cc3)c2O[C@H]1CN(C)Cc1ccncc1,12,29,-8
Cc1cccc(NC(=O)CSc2nnc(-c3cccc(Br)c3)n2-c2ccccc2)c1,32,/,27
Cc1ccc(S(=O)(=O)Nc2ccc3c(c2)C(=O)N([C@H](C)CO)C[C@@H](C)[C@@H](CN(C)Cc2ccc(C(F)(F)F)cc2)O3)cc1,122*,10,14
Cc1cc(C(F)(F)F)c(C#N)c(SCC(=O)Nc2ccc(Cl)cc2)n1,15,/,-39
OC(COc1ccc2ccccc2c1Br)Cn1cnc(-c2ccccc2)c1 (configuration not stated),-20,/,3
CC(=O)Nc1ccccc1-c1nc2ccccc2nc1OCc1ccc([N+](=O)[O-])cc1,13,/,-3
CC(CCC(=O)Nc1ccccc1)C(=O)O (configuration not stated),-13,/,2
CC1CCc2c(sc3ncnc(SCCOc4ccccc4)c23)C1 (configuration not stated),-13,/,-50
C[C@H]1CN([C@@H](C)CO)C(=O)c2cccc(NC(=O)C3CCCCC3)c2O[C@H]1CN(C)Cc1ccc(C(=O)Nc2ccccc2N)cc1,127*,/,0
C[C@@H]1CCCCO[C@H](CN(C)Cc2ccc(Cl)c(Cl)c2)[C@@H](C)CN([C@H](C)CO)C(=O)c2cc(NS(=O)(=O)c3ccc(Cl)cc3)ccc2O1,116*,20,53
Cn1c(SCC(N)=O)nnc1-c1ccc(C(C)(C)C)cc1,7,/,-35
COc1ccc(NC(=O)Nc2ccc3c(c2)CC(=O)N([C@@H](C)CO)C[C@H](C)[C@H](CN(C)Cc2ccc(Cl)c(Cl)c2)O3)cc1,113*,?,15
COc1ccc(CN(C)C[C@@H]2Oc3ccc(NS(=O)(=O)c4ccc(OC)cc4)cc3CC(=O)N([C@H](C)CO)C[C@H]2C)cc1,11,3,5
C[C@@H]1O[C@@H](O[C@H]2[C@H](O[C@H]3CC[C@@]4(C)C(CC[C@]5(C)C4CC=C4C6CC(C)(C)CC[C@]6(C(=O)O)CC[C@]45C)[C@]3(C)CO)OC[C@H](O)[C@@H]2O)[C@H](O)[C@H](O)[C@H]1O (some centres not stated),119*,74*,26
CC[C@H](C)/C=C(C)/C=C/C(=O)Cc1cc(O)c(C)c(O)c1C=O,?,-12,19
COc1ccccc1Nc1nc(N)nc(CN2CCC(Cc3ccccc3)CC2)n1,11,/,-2
C[C@@H]1CCCCO[C@H](CN(C)C)[C@@H](C)CN([C@H](C)CO)C(=O)c2cc(NC(=O)Nc3ccc(C(F)(F)F)cc3)ccc2O1,13,-57,-15
Cc1noc(C)c1S(=O)(=O)Nc1ccc2c(c1)C(=O)N([C@@H](C)CO)C[C@@H](C)[C@H](CN(C)C(=O)NC1CCCCC1)O2,-7,/,-8
COC(=O)c1cccc(NC(=O)CN(c2ccc(F)c(Cl)c2)S(C)(=O)=O)c1C,106*,/,-9
O=C(CCN1C(=O)c2cccc([N+](=O)[O-])c2C1=O)Nc1ccccc1C(F)(F)F,4,/,3
CC(C)NCC(O)COc1ccccc1-n1cccc1 (configuration not stated),-14,-20,-10
COC(=O)c1ccccc1NC(=O)Cn1c(=O)n(C)c(=O)c2ccccc21,-1,/,-14
Cc1ccc(S(=O)(=O)N(C)C[C@@H]2Oc3c(NC(=O)NC4CCCCC4)cccc3C(=O)N([C@@H](C)CO)C[C@H]2C)cc1,10,-54,16
COC(=O)COc1cc(Cl)c(C2NC(=S)NC(c3ccccc3)=C2C(C)=O)cc1OC (configuration not stated),117*,/,16
C[C@@H]1CN([C@@H](C)CO)C(=O)c2cccc(NC(=O)Nc3ccc(C(F)(F)F)cc3)c2O[C@H]1CN(C)CC1CC1,83*,2,29
C[C@@H]1CN([C@H](C)CO)C(=O)c2cccc(NC(=O)C3CCOCC3)c2O[C@H]1CN(C)Cc1ccc(Cl)c(Cl)c1,30,70*,1
C[C@@H]1CN([C@H](C)CO)C(=O)c2cc(NC(=O)Nc3ccc(C(F)(F)F)cc3)ccc2O[C@H]1CN(C)Cc1ccc(Oc2ccccc2)cc1,58,-31,0
CCOC(=O)C1=C[C@@H](OC(CC)CC)[C@H](NC(C)=O)[C@@H](N)C1,21,18,-5
C[C@H]1CN([C@@H](C)CO)C(=O)Cc2cc(NC(=O)Nc3ccc(C(F)(F)F)cc3)ccc2O[C@@H]1CN(C)CC1CCCCC1,125*,1,-19
C[C@@H]1CN([C@H](C)CO)C(=O)c2cc(NS(=O)(=O)c3ccc(Cl)cc3)ccc2O[C@@H]1CN(C)Cc1ccccc1,87*,13,-14
